This is an account of results in PubChem BioAssay (NCI).

Assay [1] in a line: NCI Yeast Anticancer Drug Screen. Data for the rad50 strain (AID 155).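 Further: 0% = growth of vehicle-only cultures of the same strain.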 To be noted: S. cerevisiae rad50 strain growth inhibition; at 50.0 µM; active compounds read high. The method, boiled down:
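Cells are treated with compound, grown, and their growth is then scored against vehicle-only cultures of the same repair-deficient yeast strain.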

Assay [2] in a line: NCI Yeast Anticancer Drug Screen. Data for the mec2-1 strain (AID 157). To be noted: S. cerevisiae mec2-1 strain, at 50.0 µM, active compounds read high. The method, boiled down:
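Using mec2-1 yeast: add compound, measure growth, express inhibition versus vehicle-treated cultures.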

Assay [3] can be described thus: NCI Yeast Anticancer Drug Screen. Data for the sgs1 mgt1 strain (AID 161).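 Further: 0% = growth of cultures given vehicle only.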 The settings on record: S. cerevisiae sgs1 mgt1 strain, at 50.0 µM, active compounds read high. The procedure, abridged:
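Compounds are added to genetically altered yeast, and growth is compared with cultures given vehicle alone to give percent inhibition.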

Assay [4] is described as follows: NCI Yeast Anticancer Drug Screen. Data for the cln2 rad14 strain (AID 165).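 Further: 0% = growth equal to vehicle treated cultures.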 The settings on record: S. cerevisiae cln2 rad14 strain, at 50.0 µM, active compounds read high. The method, boiled down: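 Yeast strain cln2 rad14, bearing defects in cell cycle control and DNA repair, serves as the test system; values reflect growth inhibition compared with vehicle.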
Assay [5] can be described thus: NCI Yeast Anticancer Drug Screen. Data for the bub3 strain (AID 167). The settings on record: S. cerevisiae bub3 mutant strain, at 50.0 µM, active compounds read high. The method, boiled down:
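Part of a panel of yeast mutants defective in DNA damage repair or cell cycle regulation. Each strain is grown with compound, and inhibition is calculated relative to solvent-treated cultures.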

Assay [6] can be described thus: NCI Yeast Anticancer Drug Screen. Data for the mlh1 rad18 strain (AID 175). To be noted: S. cerevisiae mlh1 rad18 strain growth inhibition; at 50.0 µM; active compounds read high. The procedure, abridged: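 Steps: expose repair-defective yeast to compound; measure growth; express inhibition against vehicle-treated controls.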

Where “and” joins values, the source holds several entries; their conditions need not be identical. Identical values can stand only once. The panel holds about 79,000 compounds, 15% with a hit somewhere; the sample as a whole holds those more often. Unmarked numbers belong to inactive results. Calls of active or inactive are those of the source. No stated cut-off is given here; in the data, active means growth inhibition above about 70%; inactive means the rest.

Turning to `COc1ccc(CC(N)c2ccccc2)cc1` (stereo unspecified), the growth inhibition in assay [1] is 8.25%; in assay [2] it was 18.1%; in assay [3] it was 6.4%; in assay [4], 10.2%; in assay [5], 12.8%; in assay [6], -3.5%.
As to `CCCCSP(=S)(SCCCC)c1ccc(Cl)cc1`, the growth inhibition is 30.7% in assay [1]; 9.4% in assay [2]; 13.8% in assay [3]; 17.6% in assay [4]; 19% in assay [5]; 14.2% in assay [6].
In the case of `CCCCP(=O)(CCCC)CCCC.CCCCP(=O)(CCCC)CCCC.CCCCP(=O)(CCCC)CCCC.CCCCP(=O)(CCCC)CCCC.[Ce+3].[O-][Cl+3]([O-])([O-])O`, the growth inhibition in assay [1] is 43.9%; in assay [2] it was 36.3%; in assay [3] it was 30.6%; in assay [4], 33.9%; in assay [5], 62.1%; in assay [6], 42.4%.
As for `CCNC(Cc1ccccc1)C1CCCO1` (stereo unspecified), the growth inhibition in assay [1] is 3.15%; in assay [2], -0.35%; in assay [3], -15.6%; in assay [4] it was 2%; in assay [5] it was -18.4%; in assay [6] it was -27.9%.
As to `NC(=O)C(CCN1CCCCC1)(c1ccccc1)c1ccccc1`, the growth inhibition in assay [1] is -9.6%; in assay [2] it was -14.9%; in assay [3] it was 5.65%; in assay [4], -35.4%; in assay [5] it was -8.8%; in assay [6], -8.25%.
Take `O=C(COc1ccc(Cl)cc1C(=O)O)Nc1cccc(NC(=O)Nc2cccc(S(=O)(=O)F)c2)c1`: the growth inhibition in assay [1] was 2.3%; in assay [2], -13.3%; in assay [3] it was -12.9%; in assay [4], -17.9%; in assay [5] it was 1.95%; in assay [6] it was 11.6%.
As to `CCCCOP(=O)(OCCCC)OC(C)C(C)=O` (stereo unspecified), the growth inhibition in assay [1] is -0.15%; in assay [2], 2.75%; in assay [3], 5.6%; in assay [4], 0.45%; in assay [5], 5.15%; in assay [6], -2.05%.
`O=[N+]([O-])O.[Sm]`: the growth inhibition was 12.3% in assay [1]; 3.95% in assay [2]; 26.8% in assay [3]; 17.1% in assay [4]; 15.7% in assay [5]; -18.4% in assay [6].
In the case of `Cc1cccc(OCC2=NCCN2)c1C`, the growth inhibition in assay [1] is 2.95%; in assay [2] it was -4.4%; in assay [3], -8.45%; in assay [4] it was -57.1%; in assay [5], -4.55%; in assay [6], -25.6%.
In the case of `[NH-]C(CO)C(=O)O.[NH-]C(CO)C(=O)O.[Pd+2]` (stereo unspecified), the growth inhibition in assay [1] is -8.55%; in assay [2], -3.9%; in assay [3], -6.15%; in assay [4] it was -7.2%; in assay [5], -5.95%; in assay [6], 15.9%.
As to `CC(=O)Nc1ccc(NN=O)cn1`, the growth inhibition in assay [1] was 40.9%; in assay [2], 4.7%; in assay [3], -15.9%; in assay [4] it was -7.95%; in assay [5], -37.8%; in assay [6], 12.2%.
`CC(=O)O.CC(=O)O.[Co+2].[NH-]C(CCC(N)=O)C(=O)O.[NH-]C(CCC(N)=O)C(=O)O` (stereo unspecified): the growth inhibition in assay [1] is 15.2%; in assay [2], 13.4%; in assay [3], 34.2%; in assay [4], -4%; in assay [5], 22.3%; in assay [6] it was 19.9%.
On to `CC(=O)SCCC(NC(=S)Nc1ccccc1)P(=O)(Oc1ccccc1)Oc1ccccc1` (stereo unspecified), for which the growth inhibition is -17.9% in assay [1]; 10.3% in assay [2]; 8.35% in assay [3]; -11.9% in assay [4]; -7.1% in assay [5]; -10.3% in assay [6].
Consider `c1ccc(-c2ccc([As](c3ccccc3)c3ccccc3)cc2)cc1`, for which the growth inhibition is 11.4% in assay [1]; 4.5% in assay [2]; 19.6% in assay [3]; 3.85% in assay [4]; 7.6% in assay [5]; 11.8% in assay [6].
With `O=P1(C(Cl)Cl)OCCCO1`, the growth inhibition was -9.35% in assay [1]; 10.7% in assay [2]; -2.65% in assay [3]; -10.2% in assay [4]; -0.15% in assay [5]; -0.15% in assay [6].
Turning to `Cc1ccccc1[N+](=O)[O-]`, the growth inhibition in assay [1] is 19.1%; in assay [2], 13.6%; in assay [3] it was 2.5%; in assay [4], 9.45%; in assay [5] it was -10.1%; in assay [6] it was -3.3%.
`O=[N+]([O-])C1CC/C(=N/O)c2nonc21` (stereo unspecified): the growth inhibition is 0.3% in assay [1]; 9.5% in assay [2]; 18.5% in assay [3]; 19.6% in assay [4]; 5.3% in assay [5]; 18.6% in assay [6].
For `COP(=O)(NC(C)=O)OC`, the growth inhibition was 11.6% in assay [1]; -14.7% in assay [2]; -4.5% in assay [3]; -45.8% in assay [4]; -10.5% in assay [5]; -1.55% in assay [6].
Regarding `NC(Cc1ccc(N(CCCl)Cc2ccccc2)cc1)C(=O)O` (stereo unspecified), the growth inhibition is 10.1% in assay [1]; -13.2% in assay [2]; 2% in assay [3]; -3.85% in assay [4]; -29.2% in assay [5]; -31.5% in assay [6].
`CC(N)C(O)c1ccc(O)cc1` (stereo unspecified): the growth inhibition is -14% in assay [1]; -12% in assay [2]; -21.1% in assay [3]; -4.95% in assay [4]; -39.2% in assay [5]; -44% in assay [6].
Regarding `COc1ccc(/C=C\[N+](=O)[O-])cc1OCc1ccccc1`, the growth inhibition was 7.2% in assay [1]; 8.35% in assay [2]; 22.6% in assay [3]; -13.6% in assay [4]; 7.2% in assay [5]; 8.05% in assay [6].
`C=C[CH2][Sn]([CH3])([CH3])[CH2]C=C`: the growth inhibition in assay [1] was 11.1%; in assay [2], 4.35%; in assay [3] it was 2.75%; in assay [4], -19.4%; in assay [5], -12.6%; in assay [6], 4.75%.
For `CCOP(=O)(NC(C)C)OCC`, the growth inhibition in assay [1] was -4.55%; in assay [2] it was -18.6%; in assay [3], -2.8%; in assay [4], 16.9%; in assay [5], 6.8%; in assay [6] it was -1.8%.
Regarding `CC1(C)CC(=O)CC(C)(C)C1`, the growth inhibition was -25.6% in assay [1]; -12.2% in assay [2]; -1.65% in assay [3]; 4.35% in assay [4]; -13.2% in assay [5]; -11.2% in assay [6].
Regarding `NC(N)=N/N=C/C(=N\N=C(N)N)C(O)C(O)C(O)C(O)CO` (stereo unspecified), the growth inhibition in assay [1] was -10.3% and 44.2%; in assay [2], -20.9% and -3.55%; in assay [3], -16.1% and 31.9%; in assay [4], -22.6% and 15.1%; in assay [5] it was -3.8% and 7.3%; in assay [6], -22.4% and 15.9%.
In the case of `CC(=O)[O][Pb]([CH3])([CH3])[CH3]`, the growth inhibition in assay [1] was -28%; in assay [2] it was -35.9%; in assay [3] it was -12.4%; in assay [4], 6.7%; in assay [5], -55.5%; in assay [6] it was -20.8%.
Regarding `N.N.N.N.N.O=C([O-])CCl.[Co+3].[O-][Cl+3]([O-])([O-])[O-]`, the growth inhibition in assay [1] was -21.4%; in assay [2] it was -7.45%; in assay [3], -33.5%; in assay [4] it was -0.1%; in assay [5], -16.6%; in assay [6], -31.4%.
With `CCCC1(c2ccccc2)C(=O)NCNC1=O`, the growth inhibition was -21.8% in assay [1]; -30.4% in assay [2]; -24.3% in assay [3]; -12.2% in assay [4]; -25.4% in assay [5]; -25.1% in assay [6].
In the case of `O=[N+]([O-])c1ccc(CCBr)cc1`, the growth inhibition in assay [1] was 28.8% and 30.2%; in assay [2], 1.25% and 37.6%; in assay [3], 13.4% and 34%; in assay [4], 17.1% and 11.8%; in assay [5], 36.3% and 3.2%; in assay [6], 17.6% and -2.15%.
For `CC[CH2][Sn](=[O])[c]1ccccc1`, the growth inhibition in assay [1] was 61.6%; in assay [2], 72% (active); in assay [3], 57.1%; in assay [4], 42.3%; in assay [5], 50.6%; in assay [6] it was 78.2% (active).
For `CCOC(=O)Cc1ccccc1`, the growth inhibition in assay [1] was 24.1%; in assay [2] it was -5.85%; in assay [3], -1.95%; in assay [4], -2.05%; in assay [5] it was 9.25%; in assay [6], 23.8%.
With `CC1CC2C(CCC3(C)C2CC2(CC2)C3(C)O)C2(C)CCC(O)CC12O` (stereo unspecified), the growth inhibition is 12.6% in assay [1]; 8.55% in assay [2]; 19.9% in assay [3]; -50% in assay [4]; -7.35% in assay [5]; 1.9% in assay [6].
With `CCOP(=S)(OCC)OP(=O)(CC)CC`, the growth inhibition in assay [1] is 3.1%; in assay [2], -10.1%; in assay [3] it was -1.7%; in assay [4], 4.4%; in assay [5], 9.2%; in assay [6], -2.55%.
On to `O=C(CN1CCOCC1)c1ccccc1`, for which the growth inhibition in assay [1] was -1.55% and -6.6%; in assay [2], -4.1% and -13.4%; in assay [3], -2.65% and -9.4%; in assay [4] it was 3.55% and -42%; in assay [5], -3.85% and -14.3%; in assay [6], -1.85% and -22.9%.
On to `CCCOCC(O)C[As](=O)(O)c1cccc(Cl)c1` (stereo unspecified), for which the growth inhibition was 2.35% in assay [1]; 3.55% in assay [2]; 0.3% in assay [3]; -4.4% in assay [4]; 10.2% in assay [5]; -5.55% in assay [6].
As for `COc1cc(C2c3cc4c(c(O)c3C[C@H]3COC(=O)[C@@H]23)OCO4)cc(OC)c1O` (stereo partly specified), the growth inhibition in assay [1] was -25.7%; in assay [2], -23.1%; in assay [3] it was -16.8%; in assay [4] it was 5.8%; in assay [5], 2.85%; in assay [6] it was -13.6%.
